Laboratory results from PMC11006913.
Positions count from the first letter of the chain named.

Columns and labels:
Assay in all cases: PBM; 200 nM protein, PBS
Details in all cases: dsDNA, one strand shown
[1] = target: HOXB9 (Homo sapiens, UniProt P17482 171-250)
[2] = target: HOXB9 (Homo sapiens, UniProt P17482 171-250, R186Q)
[3] = target: HOXC9 (Homo sapiens, UniProt P31274 178-260)
[4] = target: MSX2 (Homo sapiens, UniProt P35548 130-214, R199I)
[5] = target: HOXC9 (Homo sapiens, UniProt P31274 178-260, R193K)
[6] = target: T1, NKX2-6 (Homo sapiens, UniProt A6NCS4 118-204, R150C)
T1 sequence: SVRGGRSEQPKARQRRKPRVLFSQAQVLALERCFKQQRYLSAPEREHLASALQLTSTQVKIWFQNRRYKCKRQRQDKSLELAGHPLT

[7] = target: T2, NKX2-6 (Homo sapiens, UniProt A6NCS4 118-204, F151L)
T2 sequence: T1 sequence with C33R, F34L

[8] = target: NKX3-2 (Homo sapiens, UniProt P78367 192-278, P234S)
[9] = target: NKX3-2 (Homo sapiens, UniProt P78367 192-278)
[10] = target: HOXC9 (Homo sapiens, UniProt P31274 178-260, R222W)
[11] = target: PROP1 (Homo sapiens, UniProt O75360 56-141)
[12] = target: PROP1 (Homo sapiens, UniProt O75360 56-141, R99H)
[13] = target: PROP1 (Homo sapiens, UniProt O75360 56-141, F88S)
[14] = target: T3, NKX2-6 (Homo sapiens, UniProt A6NCS4 118-204)
T3 sequence: T1 sequence with C33R

[15] = target: ALX1 (Homo sapiens, UniProt Q15699 118-204, L144V)
[16] = target: ALX1 (Homo sapiens, UniProt Q15699 118-204, L144R)
[17] = target: ALX1 (Homo sapiens, UniProt Q15699 118-204)
[18] = target: HOXA4 (Homo sapiens, UniProt Q00056 201-287)
[19] = target: ALX3 (Homo sapiens, UniProt O95076 139-225, N203Q)
[20] = target: HOXD13 (Homo sapiens, UniProt P35453 263-343, T313R)
[21] = target: HOXD13 (Homo sapiens, UniProt P35453 263-343)
[22] = target: ALX3 (Homo sapiens, UniProt O95076 139-225)
[23] = target: ALX3 (Homo sapiens, UniProt O95076 139-225, L168Q)
[24] = target: HOXD13 (Homo sapiens, UniProt P35453 263-343, T313A)
[25] = target: ALX3 (Homo sapiens, UniProt O95076 139-225, L168V)
[26] = target: ALX3 (Homo sapiens, UniProt O95076 139-225, N203S)
[27] = target: PITX2 (Homo sapiens, UniProt Q99697 72-157)
[28] = target: CRX (Homo sapiens, UniProt O43186 26-111, E42D)
Chain of CRX (O43186 26-111 E42D): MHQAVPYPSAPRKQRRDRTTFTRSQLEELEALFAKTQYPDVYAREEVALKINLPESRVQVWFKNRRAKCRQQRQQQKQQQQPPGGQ

Chain of ALX1 (Homo sapiens, UniProt Q15699 118-204, L144V) (Q15699 118-204 L144V): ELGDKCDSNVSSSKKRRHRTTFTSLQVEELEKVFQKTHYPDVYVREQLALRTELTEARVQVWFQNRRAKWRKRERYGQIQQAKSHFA
Chain of NKX3-2 (Homo sapiens, UniProt P78367 192-278, P234S) (P78367 192-278 P234S): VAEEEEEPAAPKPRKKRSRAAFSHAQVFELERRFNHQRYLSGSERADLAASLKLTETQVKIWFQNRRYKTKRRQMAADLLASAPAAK
Chain of NKX3-2 (Homo sapiens, UniProt P78367 192-278) (P78367 192-278): as the sequence (P78367 192-278 P234S) above, with S43P counted along it
Chain of ALX1 (Homo sapiens, UniProt Q15699 118-204) (Q15699 118-204): as the sequence (Q15699 118-204 L144V) above, with V27L counted along it
Chain of PROP1 (Homo sapiens, UniProt O75360 56-141) (O75360 56-141): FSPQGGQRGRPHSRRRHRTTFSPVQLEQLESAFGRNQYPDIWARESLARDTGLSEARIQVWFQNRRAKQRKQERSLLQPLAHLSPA
Chain of HOXC9 (Homo sapiens, UniProt P31274 178-260, R222W) (P31274 178-260 R222W): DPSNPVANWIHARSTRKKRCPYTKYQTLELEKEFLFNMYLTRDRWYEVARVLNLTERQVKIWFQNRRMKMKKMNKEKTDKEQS
Chain of ALX1 (Homo sapiens, UniProt Q15699 118-204, L144R) (Q15699 118-204 L144R): as the sequence (Q15699 118-204 L144V) above, with V27R counted along it
Chain of HOXC9 (Homo sapiens, UniProt P31274 178-260) (P31274 178-260): as the sequence (P31274 178-260 R222W) above, with W45R counted along it
Chain of PROP1 (Homo sapiens, UniProt O75360 56-141, F88S) (O75360 56-141 F88S): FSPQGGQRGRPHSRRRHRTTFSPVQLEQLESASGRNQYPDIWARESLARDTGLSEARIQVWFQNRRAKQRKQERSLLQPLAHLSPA
Chain of ALX3 (Homo sapiens, UniProt O95076 139-225, L168Q) (O95076 139-225 L168Q): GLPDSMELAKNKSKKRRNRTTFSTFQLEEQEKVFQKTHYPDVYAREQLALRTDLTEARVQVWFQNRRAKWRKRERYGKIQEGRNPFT
Chain of ALX3 (Homo sapiens, UniProt O95076 139-225, N203Q) (O95076 139-225 N203Q): as the sequence (O95076 139-225 L168Q) above, with Q30L, N65Q counted along it
Chain of ALX3 (Homo sapiens, UniProt O95076 139-225, N203S) (O95076 139-225 N203S): as the sequence (O95076 139-225 L168Q) above, with Q30L, N65S counted along it
Chain of PROP1 (Homo sapiens, UniProt O75360 56-141, R99H) (O75360 56-141 R99H): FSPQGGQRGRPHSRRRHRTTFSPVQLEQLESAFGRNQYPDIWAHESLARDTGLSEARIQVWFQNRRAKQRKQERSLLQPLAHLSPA
Chain of ALX3 (Homo sapiens, UniProt O95076 139-225, L168V) (O95076 139-225 L168V): as the sequence (O95076 139-225 L168Q) above, with Q30V counted along it
Chain of ALX3 (Homo sapiens, UniProt O95076 139-225) (O95076 139-225): as the sequence (O95076 139-225 L168Q) above, with Q30L counted along it
Chain of HOXC9 (Homo sapiens, UniProt P31274 178-260, R193K) (P31274 178-260 R193K): as the sequence (P31274 178-260 R222W) above, with R16K, W45R counted along it
Chain of HOXD13 (Homo sapiens, UniProt P35453 263-343, T313A) (P35453 263-343 T313A): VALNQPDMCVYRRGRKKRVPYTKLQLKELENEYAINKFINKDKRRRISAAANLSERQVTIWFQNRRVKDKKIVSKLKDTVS
Chain of HOXB9 (Homo sapiens, UniProt P17482 171-250, R186Q) (P17482 171-250 R186Q): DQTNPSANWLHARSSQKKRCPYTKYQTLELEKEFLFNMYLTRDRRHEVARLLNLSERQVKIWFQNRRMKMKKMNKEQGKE
Chain of HOXA4 (Q00056 201-287): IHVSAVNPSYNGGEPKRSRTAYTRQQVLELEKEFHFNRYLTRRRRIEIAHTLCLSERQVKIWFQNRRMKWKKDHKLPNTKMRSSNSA
Chain of MSX2 (P35548 130-214 R199I): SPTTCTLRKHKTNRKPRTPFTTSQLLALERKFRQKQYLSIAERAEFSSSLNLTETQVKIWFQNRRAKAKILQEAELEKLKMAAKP
Chain of HOXD13 (Homo sapiens, UniProt P35453 263-343, T313R) (P35453 263-343 T313R): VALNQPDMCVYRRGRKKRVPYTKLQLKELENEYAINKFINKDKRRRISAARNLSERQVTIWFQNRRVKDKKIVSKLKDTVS
Chain of HOXB9 (Homo sapiens, UniProt P17482 171-250) (P17482 171-250): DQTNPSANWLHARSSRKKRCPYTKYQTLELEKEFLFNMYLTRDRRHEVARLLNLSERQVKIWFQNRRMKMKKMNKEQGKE
Chain of HOXD13 (Homo sapiens, UniProt P35453 263-343) (P35453 263-343): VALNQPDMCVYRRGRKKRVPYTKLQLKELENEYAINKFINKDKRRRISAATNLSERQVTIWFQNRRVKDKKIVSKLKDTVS

ACATTACA
binding signal [1]: 10.6 upbm affinity estimate (log intensity, higher = more binding, comparable within an allelic series)
binding signal [2]: 10.5 upbm affinity estimate (log intensity, higher = more binding, comparable within an allelic series)

CGTAACGC
binding signal [3]: 10.6 upbm affinity estimate (log intensity, higher = more binding, comparable within an allelic series)

CCAATCAA
binding signal [4]: 11 upbm affinity estimate (log intensity, higher = more binding, comparable within an allelic series)

CATGGTAA
binding signal [3]: 10.9 upbm affinity estimate (log intensity, higher = more binding, comparable within an allelic series)
binding signal [5]: 11 upbm affinity estimate (log intensity, higher = more binding, comparable within an allelic series)

CACTTACA
binding signal [6]: 11.6 upbm affinity estimate (log intensity, higher = more binding, comparable within an allelic series)
binding signal [7]: 10.6 upbm affinity estimate (log intensity, higher = more binding, comparable within an allelic series)
binding signal [8]: 12.6 upbm affinity estimate (log intensity, higher = more binding, comparable within an allelic series)
binding signal [9]: 12.6 upbm affinity estimate (log intensity, higher = more binding, comparable within an allelic series)

GCTCTTAA
binding signal [3]: 11 upbm affinity estimate (log intensity, higher = more binding, comparable within an allelic series)
binding signal [10]: 10.2 upbm affinity estimate (log intensity, higher = more binding, comparable within an allelic series)

AAGTGCAC
binding signal [6]: 11.6 upbm affinity estimate (log intensity, higher = more binding, comparable within an allelic series)
binding signal [8]: 12.6 upbm affinity estimate (log intensity, higher = more binding, comparable within an allelic series)
binding signal [9]: 12.7 upbm affinity estimate (log intensity, higher = more binding, comparable within an allelic series)

GAACATTC
binding signal [3]: 10.5 upbm affinity estimate (log intensity, higher = more binding, comparable within an allelic series)

CACAGGCC
binding signal [6]: 9.58 upbm affinity estimate (log intensity, higher = more binding, comparable within an allelic series)
binding signal [11]: 6.73 upbm affinity estimate (log intensity, higher = more binding, comparable within an allelic series)
binding signal [12]: 6.9 upbm affinity estimate (log intensity, higher = more binding, comparable within an allelic series)
binding signal [13]: 6.72 upbm affinity estimate (log intensity, higher = more binding, comparable within an allelic series)

GATAAGTA
binding signal [6]: 11.6 upbm affinity estimate (log intensity, higher = more binding, comparable within an allelic series)
binding signal [14]: 13.3 upbm affinity estimate (log intensity, higher = more binding, comparable within an allelic series)
binding signal [7]: 10.6 upbm affinity estimate (log intensity, higher = more binding, comparable within an allelic series)

CCGTGGGA
binding signal [6]: 9.37 upbm affinity estimate (log intensity, higher = more binding, comparable within an allelic series)
binding signal [15]: 6.49 upbm affinity estimate (log intensity, higher = more binding, comparable within an allelic series)
binding signal [16]: 6.42 upbm affinity estimate (log intensity, higher = more binding, comparable within an allelic series)
binding signal [17]: 6.53 upbm affinity estimate (log intensity, higher = more binding, comparable within an allelic series)

AAAGTGGT
binding signal [6]: 11.7 upbm affinity estimate (log intensity, higher = more binding, comparable within an allelic series)
binding signal [8]: 12.7 upbm affinity estimate (log intensity, higher = more binding, comparable within an allelic series)
binding signal [9]: 12.8 upbm affinity estimate (log intensity, higher = more binding, comparable within an allelic series)

ATTGCACA
binding signal [3]: 10.8 upbm affinity estimate (log intensity, higher = more binding, comparable within an allelic series)

GGGGGACC
binding signal [6]: 8.9 upbm affinity estimate (log intensity, higher = more binding, comparable within an allelic series)
binding signal [14]: 9.01 upbm affinity estimate (log intensity, higher = more binding, comparable within an allelic series)
binding signal [7]: 8.91 upbm affinity estimate (log intensity, higher = more binding, comparable within an allelic series)

ATGAGAAT
binding signal [3]: 10.8 upbm affinity estimate (log intensity, higher = more binding, comparable within an allelic series)
binding signal [18]: 11.2 upbm affinity estimate (log intensity, higher = more binding, comparable within an allelic series)

CGCGGGCC
binding signal [6]: 9.38 upbm affinity estimate (log intensity, higher = more binding, comparable within an allelic series)
binding signal [15]: 6.41 upbm affinity estimate (log intensity, higher = more binding, comparable within an allelic series)
binding signal [16]: 6.28 upbm affinity estimate (log intensity, higher = more binding, comparable within an allelic series)
binding signal [8]: 10.4 upbm affinity estimate (log intensity, higher = more binding, comparable within an allelic series)
binding signal [17]: 6.3 upbm affinity estimate (log intensity, higher = more binding, comparable within an allelic series)
binding signal [9]: 10.4 upbm affinity estimate (log intensity, higher = more binding, comparable within an allelic series)

CCGTGCCG
binding signal [6]: 9.27 upbm affinity estimate (log intensity, higher = more binding, comparable within an allelic series)
binding signal [19]: 7.7 upbm affinity estimate (log intensity, higher = more binding, comparable within an allelic series)
binding signal [20]: 9.53 upbm affinity estimate (log intensity, higher = more binding, comparable within an allelic series)
binding signal [21]: 9.45 upbm affinity estimate (log intensity, higher = more binding, comparable within an allelic series)
binding signal [22]: 7.7 upbm affinity estimate (log intensity, higher = more binding, comparable within an allelic series)
binding signal [23]: 7.76 upbm affinity estimate (log intensity, higher = more binding, comparable within an allelic series)
binding signal [24]: 9.84 upbm affinity estimate (log intensity, higher = more binding, comparable within an allelic series)
binding signal [25]: 7.72 upbm affinity estimate (log intensity, higher = more binding, comparable within an allelic series)
binding signal [26]: 7.71 upbm affinity estimate (log intensity, higher = more binding, comparable within an allelic series)

GCCGACCA
binding signal [6]: 9.61 upbm affinity estimate (log intensity, higher = more binding, comparable within an allelic series)
binding signal [27]: 7.83 upbm affinity estimate (log intensity, higher = more binding, comparable within an allelic series)

ATCACTTA
binding signal [6]: 11.6 upbm affinity estimate (log intensity, higher = more binding, comparable within an allelic series)
binding signal [14]: 13.3 upbm affinity estimate (log intensity, higher = more binding, comparable within an allelic series)
binding signal [7]: 10.4 upbm affinity estimate (log intensity, higher = more binding, comparable within an allelic series)

ACAAGTGC
binding signal [6]: 11.5 upbm affinity estimate (log intensity, higher = more binding, comparable within an allelic series)
binding signal [7]: 10.6 upbm affinity estimate (log intensity, higher = more binding, comparable within an allelic series)

AAGTACAT
binding signal [6]: 11.6 upbm affinity estimate (log intensity, higher = more binding, comparable within an allelic series)
binding signal [8]: 12.4 upbm affinity estimate (log intensity, higher = more binding, comparable within an allelic series)
binding signal [9]: 12.6 upbm affinity estimate (log intensity, higher = more binding, comparable within an allelic series)

GATTAAGA
binding signal [28]: 12.7 upbm affinity estimate (log intensity, higher = more binding, comparable within an allelic series)

GGGGGCGA
binding signal [6]: 9.39 upbm affinity estimate (log intensity, higher = more binding, comparable within an allelic series)
binding signal [19]: 7.73 upbm affinity estimate (log intensity, higher = more binding, comparable within an allelic series)
binding signal [22]: 7.8 upbm affinity estimate (log intensity, higher = more binding, comparable within an allelic series)
binding signal [23]: 7.65 upbm affinity estimate (log intensity, higher = more binding, comparable within an allelic series)
binding signal [25]: 7.66 upbm affinity estimate (log intensity, higher = more binding, comparable within an allelic series)
binding signal [26]: 7.72 upbm affinity estimate (log intensity, higher = more binding, comparable within an allelic series)

TATCTCAA
binding signal [3]: 11 upbm affinity estimate (log intensity, higher = more binding, comparable within an allelic series)

AAGTGCTC
binding signal [6]: 11.6 upbm affinity estimate (log intensity, higher = more binding, comparable within an allelic series)
binding signal [8]: 12.5 upbm affinity estimate (log intensity, higher = more binding, comparable within an allelic series)
binding signal [9]: 12.7 upbm affinity estimate (log intensity, higher = more binding, comparable within an allelic series)

ACCTGGTG
binding signal [6]: 9.61 upbm affinity estimate (log intensity, higher = more binding, comparable within an allelic series)
binding signal [11]: 6.8 upbm affinity estimate (log intensity, higher = more binding, comparable within an allelic series)
binding signal [12]: 6.74 upbm affinity estimate (log intensity, higher = more binding, comparable within an allelic series)
binding signal [13]: 6.77 upbm affinity estimate (log intensity, higher = more binding, comparable within an allelic series)

AAGGCCCA
binding signal [6]: 9.71 upbm affinity estimate (log intensity, higher = more binding, comparable within an allelic series)
binding signal [8]: 10.7 upbm affinity estimate (log intensity, higher = more binding, comparable within an allelic series)
binding signal [9]: 10.7 upbm affinity estimate (log intensity, higher = more binding, comparable within an allelic series)

ATTAGAGG
binding signal [3]: 10.9 upbm affinity estimate (log intensity, higher = more binding, comparable within an allelic series)
binding signal [10]: 10.2 upbm affinity estimate (log intensity, higher = more binding, comparable within an allelic series)

GCCCACGA
binding signal [6]: 9.49 upbm affinity estimate (log intensity, higher = more binding, comparable within an allelic series)
binding signal [15]: 6.38 upbm affinity estimate (log intensity, higher = more binding, comparable within an allelic series)
binding signal [16]: 6.28 upbm affinity estimate (log intensity, higher = more binding, comparable within an allelic series)
binding signal [17]: 6.37 upbm affinity estimate (log intensity, higher = more binding, comparable within an allelic series)

GACCCGAC
binding signal [6]: 9.44 upbm affinity estimate (log intensity, higher = more binding, comparable within an allelic series)
binding signal [8]: 10.7 upbm affinity estimate (log intensity, higher = more binding, comparable within an allelic series)
binding signal [9]: 10.7 upbm affinity estimate (log intensity, higher = more binding, comparable within an allelic series)

AACTAATC
binding signal [28]: 12.7 upbm affinity estimate (log intensity, higher = more binding, comparable within an allelic series)

AAGTGGTG
binding signal [6]: 11.6 upbm affinity estimate (log intensity, higher = more binding, comparable within an allelic series)
binding signal [8]: 12.7 upbm affinity estimate (log intensity, higher = more binding, comparable within an allelic series)
binding signal [9]: 12.8 upbm affinity estimate (log intensity, higher = more binding, comparable within an allelic series)

GTCGATAA
binding signal [3]: 10.9 upbm affinity estimate (log intensity, higher = more binding, comparable within an allelic series)
binding signal [11]: 8.04 upbm affinity estimate (log intensity, higher = more binding, comparable within an allelic series)
binding signal [10]: 10.3 upbm affinity estimate (log intensity, higher = more binding, comparable within an allelic series)

TACACTCA
binding signal [6]: 11.1 upbm affinity estimate (log intensity, higher = more binding, comparable within an allelic series)
binding signal [8]: 11.9 upbm affinity estimate (log intensity, higher = more binding, comparable within an allelic series)
binding signal [9]: 12 upbm affinity estimate (log intensity, higher = more binding, comparable within an allelic series)

AAGTGGGG
binding signal [6]: 11.7 upbm affinity estimate (log intensity, higher = more binding, comparable within an allelic series)
binding signal [8]: 12.7 upbm affinity estimate (log intensity, higher = more binding, comparable within an allelic series)
binding signal [9]: 12.8 upbm affinity estimate (log intensity, higher = more binding, comparable within an allelic series)
